Data on 4 compounds can be found in PubChem BioAssay (NCATS).

SMILES strings stand for the structures. Inconclusive results are not listed. A number with no mark means an inactive call. The call rests on the fitted dose curve; in most records, active means well fitted activation curve with a large enough effect; inconclusive means small, poorly fitted or top-dose-only effect; inactive means no such curve, though single readings can be large or run the other way.

The target in the experiment is Cellular tumor antigen p53 (Homo sapiens) (UniProt P04637). The experiment can be described thus: Primary qHTS for small molecule compounds that upregulate eGFP-tagged delta133p53alpha (in N-terminal) cells. (AID 2060322).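 Further: series mostly up to about 56 µM; 0% = DMSO vehicle and 100% = reference activator; nearly all actives have a fitted effect of over 75% in size.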 The note with it: NCI-H358 eGFP-delta133p53alpha fluorescence, 24 h; activation: stronger effect = higher value. The gist of the method: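 NCI-H358 cells pre-induced 24 h with 10 ng/ml doxycycline to express N-terminal eGFP-delta133p53alpha, then dosed 24 h at 37C without doxycycline; fixed, Hoechst-stained, GFP intensity by laser scanning cytometry, normalized to DMSO (0%) and 57.5 uM 5-azacytidine (100%).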
Sequence of Cellular tumor antigen p53 (Homo sapiens) (P04637 whole entry, looked up): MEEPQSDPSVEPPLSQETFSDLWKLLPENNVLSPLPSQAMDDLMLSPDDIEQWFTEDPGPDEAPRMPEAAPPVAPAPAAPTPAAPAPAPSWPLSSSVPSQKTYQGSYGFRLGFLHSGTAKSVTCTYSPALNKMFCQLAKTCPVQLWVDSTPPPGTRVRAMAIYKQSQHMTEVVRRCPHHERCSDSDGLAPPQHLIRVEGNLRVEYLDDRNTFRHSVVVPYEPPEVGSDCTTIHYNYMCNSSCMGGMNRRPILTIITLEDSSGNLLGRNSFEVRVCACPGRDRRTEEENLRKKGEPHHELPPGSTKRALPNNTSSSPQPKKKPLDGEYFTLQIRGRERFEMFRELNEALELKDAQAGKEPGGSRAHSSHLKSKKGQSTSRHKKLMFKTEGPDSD
A general note: qHTS replaces the single test concentration by a dilution series.
As to `CN(C)c1ccc(C(=O)NCCCCCC(=O)NO)cc1`, the activation was 10.1%.

As to `Nc1ncnc2c1ncn2[C@@H]1O[C@H](COP(=O)(O)O)[C@@H](O)[C@H]1O`, the activation is 5.08%.

Regarding `C[N+]1(C)[C@@H]2CC(OC(=O)[C@H](CO)c3ccccc3)C[C@H]1[C@H]1O[C@@H]12` (some centres undefined), the activation is 14%.

Consider `CC1CCc2c(N3CCC(O)CC3)c(F)cc3c(=O)c(C(=O)O)cn1c23` (centres undefined), for which the activation was 5.02%.
